Laboratory results reported in PubChem BioAssay AID2315 (National Center for Advancing Translational Sciences (NCATS), 2010).
Out of some 290,000 compounds screened, about 27,000 (9.3%) were called active. No stated cut-off is given here; in the data, active means inhibition mostly above about 28% (no sharp cut-off); inactive means mostly below about 43%. What follows is part of a selection rich in actives, with near analogues and random picks from the rest.

Assay: A qHTS for Small Molecule Inhibitors of Shiga Toxin; further: 0% is about no effect
Conditions: Vero cells, Shiga toxin protein synthesis inhibition reporter; at 38.7 µM, stronger effect = higher value
With `Cc1cc(=O)n2nc(N3CCCC(C(=O)NCc4ccc(Cl)cc4)C3)sc2n1` (stereo not drawn) the inhibition was -10.3% (inactive).
In the case of `Cc1cccc(N2CCN(S(=O)(=O)c3ccc(-c4cc(C)no4)s3)CC2C)c1` (stereo not drawn), the inhibition was -9.9% (inactive).
For `CC(C)c1ccc2oc(=O)cc(CN3CCN(Cc4ccccc4)CC3)c2c1`, the inhibition was -3.05% (inactive).
With `c1ccc(CSCCc2ccncc2)cc1` the inhibition was -5.65% (inactive).
For `O=C(NCc1ccccc1)C(c1cccnc1)N(C(=O)c1csnn1)c1ccc(F)cc1` (stereo not drawn), the inhibition was 1.7% (inactive).
In the case of `COc1cccc(N(CC(=O)Nc2cccc(N(C)S(C)(=O)=O)c2)S(C)(=O)=O)c1`, the inhibition was -9.96% (inactive).
With `S=C(c1ccc(-c2ccccc2)o1)N1CCCCC1` the inhibition was 98.2% (active).
In the case of `COc1cc2c(cc1OC)/C(=C/C(=O)c1ccc(NC(C)=O)cc1)NCC2`, the inhibition was -6.51% (inactive).
For `COc1ccc(CNC(=O)CN(C(=O)c2csnn2)c2cnc3ccccc3c2)cc1`, the inhibition was -8.3% (inactive).
With `Cc1ccc(N=Cc2c(O)cc(C)oc2=O)c(C)c1` the inhibition was -1.09% (inactive).
For `CC(NC(=O)COc1cccnc1[N+](=O)[O-])c1ccc(Cl)cc1Cl` (stereo not drawn), the inhibition was -9.36% (inactive).
In the case of `CCC(NC(=O)c1ccccc1NC(=O)c1ccccc1)C(=O)NNC(=O)CSc1nc2ccccc2o1` (stereo not drawn), the inhibition was 23.3% (active).
In the case of `COc1cccc(C(=O)NC(=O)Nc2nc(C)cc(C(F)(F)F)n2)c1`, the inhibition was 4.77% (inactive).
In the case of `CN(CCOc1ccccc1)C(=O)c1cc(COc2c(F)cccc2F)on1`, the inhibition was 28.4% (inactive).
In the case of `CCC(CC)c1nnc(NC(=O)/C=C/c2ccco2)s1`, the inhibition was 20% (inactive).
For `O=C(O)c1ccccc1-c1ccccc1C(=O)Nc1ccccc1Br`, the inhibition was 10.4% (inactive).
With `COc1ccc2c(c1)c1nc3n(c(=O)c1n2CC(=O)Nc1ccccc1)CCS3` the inhibition was 10.6% (inactive).
With `Cc1ccccc1C(=O)Nc1ccc(N2CCCCCC2)cc1` the inhibition was 36.6% (inactive).
For `CC(C)C(=O)Nc1cccc(C(=O)Nc2ccc3c(c2)OCO3)c1`, the inhibition was 143% (active).
For `COC(=O)c1ccc2ccccc2c1OC1OC(CO)C(O)C(O)C1NC(C)=O` (stereo not drawn), the inhibition was -11.3% (inactive).
For `COCCNc1nc(-n2nc(C)cc2C)nc2sc3c(c12)CCCC3`, the inhibition was 51.2% (active).
With `COc1ccc(C(=O)c2c(C)c(CCC#N)n3ccccc23)c(OC)c1` the inhibition was -12.7% (inactive).
In the case of `Nc1ccc(N=Nc2ccccc2Cl)c(N)n1`, the inhibition was 105% (active).
In the case of `O=C(c1cc(-c2cccs2)on1)N1CCCCC1`, the inhibition was 124% (active).
In the case of `O=Cc1c(NCCc2cccc(F)c2)c2ccccc2[nH]c1=O`, the inhibition was -25% (inactive).
For `Cc1ccc(C)c(N2C(=O)CS/C2=N\NC(=O)c2ccccc2Cl)c1`, the inhibition was -31.2% (inactive).
For `O=C(NCc1ccccc1)c1onc(CSc2nc3ccccc3[nH]2)c1C(=O)NCc1ccccc1`, the inhibition was -3.72% (inactive).
For `O=C(NCC1CCCO1)c1ccc2ccccc2n1` (stereo not drawn), the inhibition was 69.8% (active).
In the case of `FC(F)(F)c1nnc2sc(-c3ccco3)nn12`, the inhibition was 7.08% (inactive).
In the case of `CCCc1cc(=O)[nH]c(SCC(=O)Nc2sc3c(c2C#N)CCCC3)n1`, the inhibition was -2.72% (inactive).
With `COc1cccc(CNC(=O)C2CCCN(c3ncnc4c3nc3n4CCCCC3)C2)c1` (stereo not drawn) the inhibition was -3.2% (inactive).
For `Cc1cc(O)c(C(=O)/C=C/c2c(F)c(F)c(F)c(F)c2F)c(=O)o1`, the inhibition was 68.6% (active).
In the case of `COc1cccc(NC(=O)CN2CCN(CC(=O)Nc3ccccc3Cl)CC2)c1`, the inhibition was -8.02% (inactive).
In the case of `CCOC(=O)c1oc2c(CN3CCN(C)CC3)c(O)ccc2c(=O)c1-c1ccc(Br)cc1`, the inhibition was 15.8% (inactive).
In the case of `CN1CCN(NC(=O)Nc2ccc(Br)cc2)CC1`, the inhibition was 24.3% (inactive).
For `O=C(c1ccc(-c2ccccc2)cc1)C1CCCN(C(=O)c2cncs2)C1` (stereo not drawn), the inhibition was 16.3% (inactive).
For `COc1ccc(CCNS(=O)(=O)c2cc3c(cc2C)NC(=O)CO3)cc1OC`, the inhibition was 14.5% (inactive).
In the case of `Cc1ccc(OCCCCc2c(C)n[nH]c2C)cc1`, the inhibition was 25.2% (inactive).
In the case of `CCOC(=O)N1CCN(Cc2nnc(-c3ccccc3Cl)o2)CC1`, the inhibition was -5.19% (inactive).
For `COc1ccccc1CN1CCCC(N2CCN(c3ccc(F)cc3)CC2)C1` (stereo not drawn), the inhibition was -2.63% (inactive).
With `O=C(Cn1cnc2ccccc21)N/N=C/c1ccco1` the inhibition was 15.9% (inactive).
For `Cc1ccn(-c2cccc(-n3ccc(C)n3)n2)n1`, the inhibition was 132% (active).
For `O=C(Nc1ccc(C2CC2(Cl)Cl)cc1)c1cccc([N+](=O)[O-])c1` (stereo not drawn), the inhibition was 76.3% (active).
With `Cc1nnc(SCC(=O)Nc2cccc(N)c2)n1-c1ccccc1` the inhibition was 4.15% (inactive).
With `Cc1cc(C)n(CCNS(=O)(=O)c2ccc(Cl)cc2)n1` the inhibition was -3.35% (inactive).
For `O=C(Cc1c(F)cccc1Cl)N1CCN(C(=O)c2ccco2)CC1`, the inhibition was -5.75% (inactive).
In the case of `CCOc1ccc(C(=O)Nc2cccc(SC)c2)cc1`, the inhibition was 47.7% (active).
In the case of `COc1ccc(CN2CC(C(=O)NC3CCCCC3)CC2=O)cc1` (stereo not drawn), the inhibition was -6.86% (inactive).
In the case of `Cc1nn(C)cc1S(=O)(=O)N1CCN(c2ccc(F)cc2)CC1`, the inhibition was -28% (inactive).
For `COc1ccc(-c2csc3ncnc(N4CCN(S(=O)(=O)c5ccccc5C#N)CC4)c23)cc1`, the inhibition was -3.69% (inactive).
In the case of `Cc1ccc(NC(=O)COC(=O)C2C3CC4OC(=O)C2C4C3)cc1Cl` (stereo not drawn), the inhibition was 17.4% (inactive).
For `COc1cccc2cc(-c3cc(=O)oc4cc(C)c(O)cc34)oc12`, the inhibition was 0.992% (inactive).
With `O=C(CCN1C(=O)[C@@H]2Cc3ccccc3CN2C1=O)NCCc1ccccc1` the inhibition was -8.8% (inactive).
With `C/C(CC(=O)NC(C)(C)C)=N\NC(=O)c1ccco1` the inhibition was 70.6% (active).
For `COc1cccc(CNC(=O)C2CC(=O)N(C3CCCCCCC3)C2)c1` (stereo not drawn), the inhibition was -10.4% (inactive).
In the case of `CCOc1ccc(C(=O)Nc2ccc(S(=O)(=O)Nc3cc(C)on3)cc2)cc1`, the inhibition was -6.4% (inactive).
For `COc1cc(/C=C2/C(=O)ON=C2C)ccc1OCc1ccccc1F`, the inhibition was 145% (active).
In the case of `CC(C)CN(C(=O)c1cccc(S(=O)(=O)N2CCCCC2)c1)C1CCS(=O)(=O)C1` (stereo not drawn), the inhibition was -6.54% (inactive).
